Results on 112 compounds are retold here after PubChem BioAssay AID488969 (Vanderbilt High Throughput Screening Facility, 2010).

Structures are written as SMILES. Whole data set: some 110,000 compounds, median “z-score” near -0.1, cut for the highest 2% near 2. This is one part of a sample in which the highest values are shown more often than they occur. Active and inactive are the calls of the source.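 Rule for the calls: active = z-score in the third read window above 3 or below -3; inactive = the rest.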

For this experiment, the target named is Metabotropic glutamate receptor 8 (Rattus norvegicus) (UniProt P70579). In words: rat mGluR8 modulators via GIRK flux, primary screen, cell-based, thallium flux, HTS (AID 488969). To be noted: HEK293 rat mGluR8, GIRK (G protein-gated inwardly rectifying potassium channel) thallium flux, FluoZin2; at 10 µM; stronger effect = higher value; submaximal glutamate (EC20) added with thallium.
Chain of Metabotropic glutamate receptor 8 (Rattus norvegicus) (P70579 whole entry, looked up): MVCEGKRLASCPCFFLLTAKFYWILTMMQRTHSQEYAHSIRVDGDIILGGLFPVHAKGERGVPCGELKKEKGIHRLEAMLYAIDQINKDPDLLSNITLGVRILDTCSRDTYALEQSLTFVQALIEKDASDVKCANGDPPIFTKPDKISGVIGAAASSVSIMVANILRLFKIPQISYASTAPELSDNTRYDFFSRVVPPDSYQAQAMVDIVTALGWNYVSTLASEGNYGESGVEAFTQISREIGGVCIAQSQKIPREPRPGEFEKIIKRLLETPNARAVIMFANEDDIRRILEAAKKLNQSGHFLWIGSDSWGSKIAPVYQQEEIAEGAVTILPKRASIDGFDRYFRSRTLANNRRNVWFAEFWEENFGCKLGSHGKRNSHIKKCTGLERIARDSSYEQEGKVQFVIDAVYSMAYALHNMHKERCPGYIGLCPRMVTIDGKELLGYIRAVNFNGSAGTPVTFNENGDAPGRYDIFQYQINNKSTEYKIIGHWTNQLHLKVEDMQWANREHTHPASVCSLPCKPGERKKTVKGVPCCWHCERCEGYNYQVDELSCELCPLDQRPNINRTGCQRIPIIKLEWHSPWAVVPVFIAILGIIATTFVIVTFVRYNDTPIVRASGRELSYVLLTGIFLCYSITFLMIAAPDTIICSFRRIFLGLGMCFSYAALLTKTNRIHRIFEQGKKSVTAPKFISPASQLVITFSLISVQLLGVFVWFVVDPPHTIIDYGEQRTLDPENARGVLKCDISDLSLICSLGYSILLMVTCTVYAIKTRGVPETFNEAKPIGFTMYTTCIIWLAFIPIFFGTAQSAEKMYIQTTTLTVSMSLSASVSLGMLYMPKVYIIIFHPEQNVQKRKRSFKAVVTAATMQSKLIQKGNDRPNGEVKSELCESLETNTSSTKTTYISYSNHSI
Turning to `COc1ccc(Nc2nc(N)nc(CSc3nnc(N)s3)n2)cc1`, the z-score is -0.571.
Regarding `Cc1ccccc1-c1nc(CN2CCC(C(=O)NCCC3=CCCCC3)CC2)c(C)o1`, the z-score is 1.63.
In turn, `O=C(CN1CCN(c2ccccc2)CC1)Nc1cccc(C(F)(F)F)c1` came in with a z-score of 0.756.
The compound `O=C(COc1ccccc1F)N1c2ccccc2CCc2ccccc21` displayed a z-score of -0.375.
The same measure for `CCOC(=O)c1ccc(S(=O)(=O)NCC(c2ccc(N(C)C)cc2)c2c[nH]c3ccccc23)cc1` (configuration not stated): 0.201; for `CSc1ccccc1C(=O)Nc1cccc(C(C)=O)c1`: 3.03 (active); for `N#Cc1c(N2CCN(C(=O)c3ccco3)CC2)nc(-c2ccccc2)c2c1CCCC2`: -0.665.
The result for `CN1CCN(C(=O)c2cc(-c3ccccc3)on2)CC1` reads 0.0853; that for `CCOC(=O)CSc1nnc2cc(C)c3ccccc3n12`, -1.09.
`CCc1nnc(NC(=O)C2CC(=O)N(c3ccc4c(c3)OCCO4)C2)s1` (configuration not stated): the z-score was -0.124.
On to `Cc1ccc(C(=O)Nc2nc(-c3cccnc3)cs2)o1`, for which the z-score is -0.0733.
The result for `Cc1cc(C(=O)COc2ncnc3sccc23)c(C)n1C` reads 2.04; that for `Nn1c(SCc2ccccc2)nnc1-c1ccccn1`, 0.00631.
The same measure for `COc1ccc(C2CC(=O)C=C(NCCC(C)C)C2)cc1` (configuration not stated): 0.226.
The same measure for `CC1(C)C2CC=C(/C=N/NC(=O)c3ccc(Cl)cc3)C1C2` (configuration not stated): 0.355; for `Cc1ccccc1OCc1nnc(SCc2cc(=O)[nH]c3ccccc23)n1-c1ccccc1`: 0.00735.
Consider `Fc1ccc(NC(=S)Nc2ccc(F)c(Cl)c2)cc1Cl`, for which the z-score is -0.0109.
For `CCOC(=O)C1C(=O)C=C(c2ccc(C)cc2)CC1c1ccco1` (configuration not stated), the z-score is -0.0925.
For the compound `Clc1cccc(-c2ccc(/C=N/n3cnnc3)o2)c1Cl`, the z-score was 8.91 (active).
In the case of `CC(C)CC(NC(=O)c1ccc(Cl)cc1Cl)C(=O)O` (configuration not stated), the z-score is -0.413.
The result for `CCOC(=O)CN1C(c2ccccc2O)Nc2ccc(Br)cc2C1c1ccccc1` (configuration not stated) reads -0.45.
The result for `C=CCn1c(SCC)nc2sc3c(c2c1=O)CCc1ccccc1-3` reads 0.571.
The result for `Cc1cccc(C(=O)NC(=S)Nc2ccc(S(=O)(=O)N(C)c3ccccc3)cc2)c1` reads 1.39; that for `CC1CCCN(CC(O)COc2ccc(Cl)cc2)C1` (configuration not stated), 0.149; that for `COc1ccc2nc(SC(C(=O)c3ccccc3)c3ccccc3)nc(C)c2c1` (configuration not stated), 0.574.
Take `CCOc1ccccc1Nc1nnc(Cc2ccccc2Cl)c(=O)[nH]1`: the z-score was 12.8 (active).
As for `CC(O)c1nc2ccccc2n1C1CCCCC1` (configuration not stated), the z-score is 6.36 (active).
In turn, `CNc1ccc(Br)cc(C(=O)/C=C/c2ccc(OC)cc2)c1=O` returned a z-score of 0.019.
The result for `Cc1ccc(NC(=S)NCc2ccccc2)cc1[N+](=O)[O-]` reads 3.51 (active); that for `O=C(CNc1ccccc1)N/N=C/c1ccc([N+](=O)[O-])o1`, -0.389.
As for `O=[N+]([O-])c1cc(F)c(N2CCCCC2)cc1N1CCOCC1`, the z-score came out at -0.193.
The result for `CCc1ccc(NC(=O)COn2nnc3ccc(S(=O)(=O)N(C)C)cc32)cc1` reads -0.27.
The same measure for `CC(c1ccccc1)n1c(-c2ccncc2)n[nH]c1=S` (configuration not stated): 0.000563; for `O=C(Cn1c(=O)n(Cc2ccccc2)c(=O)c2ccccc21)NCc1ccco1`: -1.05; for `O=C(Nc1ccc(CN2CCOCC2)cc1)c1cc2ccccc2o1`: 0.834.
The result for `COc1ccc(C(=O)Nc2ccc(S(=O)(=O)NCc3ccco3)cc2)cc1OC` reads 3.13 (active); that for `CC1CN(Cc2cc(=O)[nH]c(C3CC3)n2)CC(C)O1` (configuration not stated), -0.155.
In turn, `CC(=O)c1cccc(NC(=O)c2ccco2)c1` had a z-score of -0.295.
The result for `CCOC(=O)c1cnc2cc3c(cn2c1=O)CCCC3` reads 0.699; that for `CC1=CC(C)(C)n2c(O)c(N=NC(N)=S)c3cccc1c32`, 2.69.
The same measure for `O=C(Nc1ccon1)c1cc(-c2ccccc2)nc2ccccc12`: -1.67.
The same measure for `CCN(CC)S(=O)(=O)c1ccc(C(=O)NCc2n[nH]c(=S)n2-c2ccccc2OC)cc1`: -0.0139; for `Cc1cc(C)nc(NS(=O)(=O)c2ccc(NC(=O)CCC3COc4ccccc4O3)cc2)n1` (configuration not stated): -0.4.
In the case of `O=S(=O)(Nc1cc(Sc2cccc3cccnc23)c(O)c2ccccc12)c1ccc(F)cc1`, the z-score is 5.2 (active).
The result for `CCCC(=O)NC(Nc1cccc(C(F)(F)F)c1)C(Cl)(Cl)Cl` (configuration not stated) reads -0.917.
The result for `CCOC(=O)c1c(-c2ccccc2)csc1NC(=O)C1CCCO1` (configuration not stated) reads -0.568; that for `Cc1cccc(-c2noc(CCCC(=O)N3CCOCC3)n2)c1`, -0.139.
The compound `CCc1ccc(OCC(=O)N/N=C/c2cc([N+](=O)[O-])ccc2N2CCOCC2)cc1` showed a z-score of 0.198.
The same measure for `CCc1nc(N)c(C#N)c(-c2cccc3ccccc23)c1C`: 0.197.
The same measure for `Cc1cc2nc(C)n(CCCNC(=O)Nc3cccc4ccccc34)c2cc1C`: -0.0533; for `CCN(CC)c1ccc(NC(=O)c2nc3nc(C)cc(C(F)F)n3n2)cc1`: 3.02 (active); for `Cc1nn(CC(=O)NCc2cccc3ccccc23)c(=O)c2ccccc12`: -0.0519.
The result for `CCOC(=O)c1ccc(NC(=S)N2CCN(Cc3ccccc3)CC2)cc1` reads -0.2.
Consider `CCC1CCCCN1C(=S)NC(=O)c1ccc([N+](=O)[O-])cc1` (configuration not stated), for which the z-score was 9.16 (active).
`c1ccc2c(-c3nnc4n3CCCCC4)cc(-c3ccncc3)nc2c1` registered a z-score of 0.284.
Consider `COc1ccc(OC)c(NC(=O)Cn2c(CCC(=O)O)ccc2-c2cccs2)c1`, for which the z-score is -0.116.
The result for `Cc1cccc(N/N=C(\C(N)=O)C2=NC(C)(C)Cc3ccccc32)c1` reads -0.302; that for `COc1ccc(-c2ccc(/C=C3/C(=N)N4C=CSC4=NC3=O)o2)c([N+](=O)[O-])c1`, 0.455; that for `CCC1CCCCN1C(=O)C1CC(c2cc(Cl)c(OC)cc2OC)=NO1` (configuration not stated), -0.518.
For the compound `O=C(/C=C/c1ccccc1)C1C(=O)c2ccccc2C1=O`, the z-score is 4.21 (active).
With `CCN1C(c2ccccc2)=C(c2ccccc2)S/C1=C/C=C1\SC(=S)N(C)C1=O`, the z-score is -0.0724.
With `CCOc1ccc(-c2nnn(CC(=O)NCc3ccco3)n2)cc1`, the z-score is 0.0502.
For `CCCCC(=O)Nc1ccc(NC(=O)C2CC2)cn1`, the z-score is 0.324.
The same measure for `CCCC1Cc2nc(N3CCCCC3)c(C#N)cc2CO1` (configuration not stated): 0.443; for `O=C(Cn1nnc(-c2ccccc2-n2cnnn2)n1)N1CCCCC1`: 0.026; for `COc1cccc(CNC(=O)Cc2nc3nc(C)cc(C)n3n2)c1`: -0.187.
The compound `COCCCNC(=S)N1CCN(C(=O)c2ccco2)CC1` yielded a z-score of -0.034.
In the case of `CC(C)CN1C(=O)/C(=C/c2cccs2)NC1=S`, the z-score is 15.8 (active).
`Cc1nn(C)c(C)c1S(=O)(=O)N(CC(=O)N1CCc2ccccc2C1)c1ccc(C(C)C)cc1` returned a z-score of -0.0258.
The result for `COc1cc(NC(=O)CS(=O)(=O)c2ccccc2)cc(OC)c1OC` reads 1.2; that for `COc1ccccc1/C=C/C=N/N1CCN(Cc2ccc(Cl)cc2)CC1`, -0.494; that for `O=C(NCc1cccnc1)c1cccc(C(F)(F)F)c1`, -0.793.
`Fc1ccccc1-c1nnc2c3ccccc3nc(N3CCOCC3)n12` registered a z-score of -0.0489.
The result for `CC1(C)CC(=S)Nc2ccccc2S1` reads 7.97 (active); that for `Cc1cccc(C(=O)NC(=S)NNC(=O)c2ccc(Cl)cc2)c1`, 6.22 (active).
In turn, `O=C(CSc1nnc(-c2cnccn2)n1Cc1ccco1)c1ccc(Cl)cc1` had a z-score of -0.74.
On to `CN1CCN(CCCNC(=O)c2ccc(CSCc3cccc(Cl)c3)o2)CC1`, for which the z-score came out at 1.35.
Regarding `O=C(NCCc1ccc(Cl)cc1)C1CCCN(S(=O)(=O)c2cnc[nH]2)C1` (configuration not stated), the z-score is 0.0211.
The same measure for `CCCn1c(C)cc(/C=C(\C#N)C(=O)OCC(=O)Nc2ccc(OC)c(Cl)c2)c1C`: -0.243; for `O=C(CO/N=C/c1ccccc1O)N1CCc2ccccc21`: -0.0476; for `O=Cc1ccc(OC(=O)c2cc(Cl)nc3ccccc23)cc1`: -0.764.
`CCCC(=O)OCC(=O)Nc1ccccc1Sc1ccccc1` gave a z-score of -0.604.
The result for `O=C(c1cc2sccc2n1Cc1ccccc1)N1CCCc2ccccc21` reads -0.795; that for `COC(=O)c1sc(NC(=O)/C=C/c2ccc(C)o2)nc1C`, -0.15; that for `C=CCSc1nc2sc3c(c2c(=O)n1CC)CCc1ccccc1-3`, 2.62.
The same measure for `CNC(=O)CN1C(=O)CSc2ncccc21`: 0.227.
The same measure for `Clc1ccc(-c2cc(-c3nnc4n3CCCCC4)c3ccccc3n2)cc1`: 2.08; for `Cc1ccc(C(C#N)c2ccc3c(C(F)(F)F)cc(C(F)(F)F)nc3n2)cc1` (configuration not stated): 1.26.
As for `COc1cccc(CNC(=O)C2CCN(Cc3cnn(-c4ccccc4)c3-n3cccc3)CC2)c1`, the z-score was 2.66.
The result for `O=C1NCCCC1C(=O)N/N=C/c1ccccc1` (configuration not stated) reads 0.00752; that for `CCCCn1c(SCC(=O)NC(C)CC)nc2ccc(N3CCOCC3)cc2c1=O` (configuration not stated), 0.126.
As to `COC(=O)c1c(NC(=O)CN(c2ccccc2)S(C)(=O)=O)sc2c1CCCC2`, the z-score was found to be 0.77.
The result for `COc1ccc(NC(=O)CSc2nc3ncccc3[nH]2)cc1OC` reads -0.426; that for `CCOC(=O)c1cc(CC)sc1NC(=O)c1cc(OC)c(OC)c(OC)c1`, 0.399.
The result for `CC(=O)Nc1ccc(NC(=S)Nc2ccccc2)cc1` reads -0.0688; that for `Cc1onc(-c2ccccc2)c1C(=O)NC(=S)Nc1sc2c(c1C#N)CCCC2`, 4.1 (active); that for `COc1ccc(NC(=O)Nc2nnc(-c3ccccc3SCc3ccccc3)s2)cc1`, -0.158.
The same measure for `COc1cccc(CNS(=O)(=O)c2cc(Br)cc3c2N(C(C)=O)C(C)C3)c1` (configuration not stated): 0.241.
In turn, `Cc1cc(NC(=O)CSc2nc3sc4c(c3c(=O)n2C)CCCC4)no1` yielded a z-score of 0.943.
The same measure for `S=C(N/N=C/c1ccccc1)N1CCOCC1`: 2.65.
The same measure for `c1ccc(Nc2nc(-c3ccccn3)cs2)cc1`: -0.545; for `O=C1C2CCCCC2C(=O)N1c1cccc(OS(=O)(=O)c2ccccc2)c1` (configuration not stated): -0.275.
The result for `CC(=O)/C(=N\Nc1ccccc1Cl)Sc1cccc2cccnc12` reads 0.299; that for `CNC(=S)NNC(=O)c1sccc1C`, -0.0354.
`CCCc1cc(C(=O)Nc2sc3c(c2C#N)CCC3)no1` displayed a z-score of 2.21.
Consider `S=C(Nc1ccccc1Oc1ccccc1)Nc1cccc(Cl)c1Cl`, for which the z-score is 4.09 (active).
The result for `COc1ccc(NC(=O)Nc2cc(C)ccc2F)cc1` reads 0.0419.
Compound `COc1ccccc1/C=C/C=N/N1CCN(Cc2cccc3ccccc23)CC1` returned a z-score of -0.494.
For `COc1ccc(OC)c(C2C3=C(CCCC3=O)NC3=C2C(=O)CCC3)c1`, the z-score stood at -0.586.
The same measure for `O=C(CCn1cccc1)NCc1ccc2c(c1)OCO2`: -0.423; for `Cc1ccc(-n2c(C)nnc2SCC(=O)N2CCc3ccccc3C2)cc1`: -0.994; for `CCN(CC)CCCNC(=O)c1cc(-c2cccc(Cl)c2)on1`: 2.64.
